# Compound activity as filed in PubChem BioAssay.
# Rows were chosen to be rich in hits. Some 6.2% of all compounds tested hit in one or more screens of this group.
# HT1080 IDH1KD tx: qHTS for induction of synthetic lethality in tumor cells producing 2HG: qHTS for the HT-1080-IDH1KD cell line. HT-1080 IDH1 knockdown viability, ATP luminescence, 48 h. Potency, µM (series often up to 46.1 µM), for the others: at the top dose activity, negative = toxicity, actives largely listed as cytotoxic. actives 2% (n = 360,000);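 note: 0% = DMSO wells and -100% = cell-free medium wells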
#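 IDH1KD HT-1080 cells, 750/well, RPMI + 5% FBS; compound pinned after 2 h settling; 48 h, 37 °C; CellTiter-Glo luminescence; % activity normalised to DMSO and no-cell wells; curves fitted, classed by r2 and efficacy.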
# HT1080-NT tox: qHTS for induction of synthetic lethality in tumor cells producing 2HG: qHTS for the HT-1080-NT fibrosarcoma cell line | HT-1080-NT fibrosarcoma viability, CellTiter-Glo ATP luminescence, 48 h | Potency, µM (highest dose often 46.1 µM), for inactives: at the top dose activity, negative = less viability, hits mostly cytotoxic | actives 1.6% (n = 360,000);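 note: NT is the 2HG producing partner of a matched IDH1 knockdown line; 0% = DMSO-treated cells and -100% = media-only wells without cells; nearly all actives have a fitted effect of over 55% in size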
#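 HT-1080-NT fibrosarcoma cells (2HG-overproducing), 750 cells/well in RPMI with 5% FBS, dosed after 2 h and incubated 48 h at 37C. CellTiter-Glo luminescence normalized to DMSO and no-cell wells; concentration-response curves fitted and classed.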
# KB-3-1 cytotox: qHTS assay for MDR1-selective chemotherapeutics: Primary screen using the parental adenocarcinoma cell KB-3-1 | KB-3-1 viability, CellTiter-Glo ATP luminescence, 72 h | Potency, µM (doses to about 46.1 µM), hits mostly cytotoxic | actives 1.4% (n = 400,000) | AID 1347075, 2019; note: % is set by controls: 0 for no effect and ±100 for the full control effect; nearly all actives have a fitted effect of over 60% in size
#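 KB-3-1 parental drug-naive adenocarcinoma cells in DMEM/10% FBS, incubated 72 h at 37 C with pin-transferred compounds across a concentration series. Viability by CellTiter-Glo luminescence; concentration-response curves fitted after normalization.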
# KB-V1 cytotox: qHTS assay for MDR1-selective chemotherapeutics: Primary screen using the drug-selected MDR subline cells KB-V1; AID 1347076, 2019; Potency, µM (series often up to 46.1 µM), usual class: cytotoxic; actives 3.4% (n = 400,000); KB-V1 MDR cells viability, CellTiter-Glo, 72 h; note: % is set by controls: 0 for no effect and ±100 for the full control effect; nearly all actives have a fitted effect of over 60% in size
#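 Cytotoxicity via CellTiter-Glo luminescence after 72 h compound exposure at 37 degrees C. Cells: drug-selected KB-V1 line, DMEM phenol-red free plus 10% FBS. Compounds tested at multiple concentrations; normalized data fitted to concentration-effect curves.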
# ATXN2 expr inh: Primary qHTS for Inhibitors of ATXN expression; actives 0.72% (n = 360,000); HEK-293 ATXN2-luciferase reporter, luminescence, 24 h; AID 1745845, 2022; Potency, µM (titrated, usually from 57 µM), for inactives: top-dose activity change, negative = inhibition, hits mostly inhibitors; note: % is set by controls: 0 for no effect and ±100 for the full control effect; nearly all actives have a fitted effect of over 55% in size
#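 qHTS (up to 57 uM final) was run with 24 h compound exposure of reporter cells at 37 °C. Each well was multiplexed: SteadyGlo luminescence measured ATXN2-luciferase expression after a fluorogenic Gly-Phe-AFC viability readout (25 uM final).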
# ATXN viability: Viability Counterscreen for Primary qHTS for Inhibitors of ATXN expression | S2 cells (HEK-293 line with an ATXN2-luciferase reporter) viability, CellTiter-Fluor protease fluorescence, 24 h | actives 0.49% (n = 400,000) | Potency, µM (top dose mostly 56.7 µM), actives largely listed as cytotoxic; note: nearly all actives have a fitted effect of over 40% in size
# * hit, by the source's call; i = inactive; ? = inconclusive; . = not tested or not shown; [ ] = remark or other dose. Calls come from the whole dose curve; as a rule, active = well fitted curve in the direction sought with a large enough effect; inconclusive = small, poorly fitted or top-dose-only effect, or another doubt; inactive = no such curve, though single readings can be large; an effect the other way counts as inactive or inconclusive. Potency is the fitted concentration of half-maximal effect.
SMILES,HT1080 IDH1KD tx,HT1080-NT tox,KB-3-1 cytotox,KB-V1 cytotox,ATXN2 expr inh,ATXN viability
CCN1/C(=C/c2ccc3ccccc3[n+]2CC)C=Cc2ccccc21,8.2µM*,6.5µM*,0.82µM*,?,3.2µM*,10µM*
CCN(CC)c1ccc(/C=C2/SC(=O)N(C(C)C)C2=O)o1,?,13µM*,?,i,-19%,?
CCn1cc2nc(SCc3cccc(C(F)(F)F)c3)n(Cc3ccc(C)cc3)c(=O)c2n1,.,.,i,?,-20%,i
Cc1nn(Cc2c(F)c(F)c(F)c(F)c2F)c(C)c1NC(=O)c1ccc(COc2ccccc2Cl)cc1,16%,21%,i,?,-9%,i
COc1ccc2c(C)c(CC(=O)NCCc3ccccc3)c(=O)oc2c1OC,.,.,i,i,-5%,i
CCc1nc2ccc(C(=O)N(C)CCCN(C)C)cn2c1N(C)Cc1cc2ccccc2s1,16µM*,18µM*,i,i,?,?
COC(=O)c1cn([C@H]2C[C@@H](C(=O)N3CCCCCC3)N(Cc3ccsc3)C2)nn1,.,.,.,.,.,i
COc1ccc(N(CC(=O)Nc2cc(Cl)ccc2C)S(=O)(=O)c2c(C)noc2C)cc1,?,5.8µM*,5.8µM*,?,-19%,i
CCOc1ccc(C2NC(=O)c3c(COC)cc(C)nc3N2Cc2ccccc2)cc1OC (stereo not drawn),.,.,i,i,1%,i
CCOc1ccccc1N1CCN(C(=O)c2cccc(S(=O)(=O)N3CCOCC3)c2)CC1,-4%,0%,?,23µM*,1%,i
CCCCn1cnc2c(SCc3ccccc3)nc(N)nc21,-6%,-1%,i,i,47%,i
CC(C)(C)NC(=O)Cn1c(=O)c(=O)n(Cc2ccccc2)c2ccc(Cl)cc21,14%,6%,i,21µM*,0%,?
O=C(Nc1cccc(S(=O)(=O)Nc2ccccc2Cl)c1)c1ccc(Cl)nc1,-8%,-4%,5.2µM*,2.6µM*,-22%,i
CCCn1nc(C(=O)NCC2COc3ccccc3O2)c2ccccc2c1=O (stereo not drawn),3%,-9%,i,7.3µM*,-13%,i
Cc1nn(-c2ccccc2)c2c1N(CCCC(=O)NCc1ccc(Cl)cc1)C(=O)CS2,.,.,i,i,-23%,?
Cc1ccc2c(c1)c1c(n2CC(O)Cn2c(C)nc3ccccc32)/C(=N\O)CCC1 (stereo not drawn),?,21µM*,?,?,-37%,?
CC(=O)Oc1c(C)cc(Cl)cc1C(=O)Nc1ccc([N+](=O)[O-])cc1Cl,1.2µM*,?,7.3µM*,i,?,28µM*
O=[N+]([O-])c1cc(S(=O)(=O)N2CCCCCC2)ccc1Cl,?,23µM*,i,i,-5%[11.3 µM],.
Cc1ccccc1C(=O)NN1CC(C(=O)OCc2ccc(Cl)c(Cl)c2)CC1=O (stereo not drawn),-2%,-7%,i,i,-6%,i
